From PubChem BioAssay (Tox21)
Results filed as inconclusive are left out. Activity calls are given as the source filed them. Unless noted, calls follow the shape of the dose curve; as a rule, active = well fitted curve in the direction sought with a large enough effect in the repeat runs; inconclusive = weak or mixed curves; inactive = flat fitted curve, though single readings scatter.

Experiments:
[1] = qHTS assay to test for compound auto fluorescence at 535 nm (green) in HEK293 cells (AID 720680)
[2] = qHTS assay to test for compound auto fluorescence at 460 nm (blue) in HEK293 cell free culture (AID 720681)
Method in brief: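 Blue fluorescence (Ex 405/Em 460 nm, triamterene-equivalent) was read immediately after pin transfer of compound or DMSO into medium (DMEM, 10% FBS) without cells.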

[3] = qHTS assay to test for compound auto fluorescence at 535 nm (green) in HEK293 cell free culture (AID 720682)
Method in brief: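 Each library compound, or DMSO control, is added by pintool to medium alone, comprising DMEM and 10% FBS. Emission at 535 nm following 485 nm excitation is quantified against fluorescein.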

[4] = qHTS assay to test for compound auto fluorescence at 590 nm (red) in HepG2 cell free culture (AID 720684)
Method in brief: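 Steps: dispense MEM/10% FBS medium, no cells; pin compound or DMSO vehicle; read red channel, Ex/Em 540/590 nm. Output given as Rose Bengal sodium equivalents.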

[5] = qHTS assay to test for compound auto fluorescence at 460 nm (blue) in HepG2 cell free culture (AID 720685)
Method in brief: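 Compound (23 nL) or DMSO pinned into cell-free MEM with 10% FBS; blue fluorescence read at 405/460 nm excitation/emission, expressed as auto-fluorescence equivalency to triamterene.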

[6] = qHTS assay to test for compound auto fluorescence at 535 nm (green) in HepG2 cell free culture (AID 720686)
[7] = qHTS assay to test for compound auto fluorescence at 460 nm (blue) in HepG2 cells (AID 720687)
Method in brief: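 Blue-channel autofluorescence (Ex/Em 405/460 nm, triamterene-equivalent) was measured after 1 hr compound exposure at 37 C, 5% CO2. Cells were HepG2, plated overnight at 37 C in MEM plus 10% FBS.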

[8] = target: Glucocorticoid receptor (Homo sapiens) (UniProt P04150); test: qHTS assay to identify small molecule agonists of the glucocorticoid receptor (GR) signaling pathway (AID 720691; active = well fitted activation curve with a large enough effect in the signal ratio in the repeat runs, not every such curve was filed as active; the % refers to the signal ratio)
Chain of Glucocorticoid receptor (Homo sapiens) (P04150 whole entry, looked up): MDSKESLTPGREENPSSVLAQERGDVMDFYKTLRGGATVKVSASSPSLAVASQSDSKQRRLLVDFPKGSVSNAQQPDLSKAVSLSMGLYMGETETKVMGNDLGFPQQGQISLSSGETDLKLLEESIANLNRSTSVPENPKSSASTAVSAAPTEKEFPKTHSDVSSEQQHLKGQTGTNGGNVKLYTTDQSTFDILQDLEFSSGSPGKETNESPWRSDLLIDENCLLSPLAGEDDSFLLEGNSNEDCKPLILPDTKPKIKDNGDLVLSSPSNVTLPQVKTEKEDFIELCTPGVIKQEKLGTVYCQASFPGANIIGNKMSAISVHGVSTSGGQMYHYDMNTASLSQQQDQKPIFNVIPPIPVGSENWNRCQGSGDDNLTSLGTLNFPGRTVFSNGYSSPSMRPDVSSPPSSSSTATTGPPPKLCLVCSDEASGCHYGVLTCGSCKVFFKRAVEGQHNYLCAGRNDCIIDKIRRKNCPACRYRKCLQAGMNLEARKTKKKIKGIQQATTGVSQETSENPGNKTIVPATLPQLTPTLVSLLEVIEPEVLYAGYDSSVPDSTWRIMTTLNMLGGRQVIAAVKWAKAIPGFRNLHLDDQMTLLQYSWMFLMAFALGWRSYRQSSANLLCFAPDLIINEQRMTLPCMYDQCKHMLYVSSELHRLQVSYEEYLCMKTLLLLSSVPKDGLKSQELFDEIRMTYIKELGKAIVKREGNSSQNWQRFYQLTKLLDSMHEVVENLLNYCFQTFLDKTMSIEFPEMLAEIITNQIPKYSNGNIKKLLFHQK
Method in brief: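 qHTS in GR-bla HeLa cells: 4 h settling at 37 C/5% CO2, 18 h compound incubation at 37 C, 2 h LiveBLAzer B/G FRET substrate at room temperature, fluorescence intensity measured.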

[9] = target: Glucocorticoid receptor (Homo sapiens) (UniProt P04150); test: qHTS assay to identify small molecule antagonists of the glucocorticoid receptor (GR) signaling pathway (AID 720692; active = well fitted inhibition curve with a large enough effect in the signal ratio in the repeat runs, not every such curve was filed as active; the % refers to the signal ratio)
Method in brief: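 Inhibition of glucocorticoid signalling is measured in HeLa cells with a GRE-controlled beta-lactamase reporter; cells are co-treated with compound and 5 nM dexamethasone (final) for 18 h before FRET substrate readout.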

[10] = qHTS assay to test for compound auto fluorescence at 590 nm (red) in HEK293 cell free culture (AID 720683)
Method in brief: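 Red-channel autofluorescence of compounds in culture medium (DMEM, 10% FBS), no cells, measured at 540/590 nm. Rose Bengal sodium is the reference fluorophore for equivalence.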

Measured: Potency

O=C(Cl)C(Cl)(Cl)Cl
inactive: [1] | [2] | [3] | [4] | [5] | [6] | [7] | [8]

Cc1ccc(Cl)c(O)c1
inactive: [1] | [2] | [3] | [6] | [7] | [8] | [9]

CCc1cc(OC)c(C[C@H](C)N)cc1OC
inactive: [1] | [2] | [3] | [4] | [5] | [7] | [8] | [9]

CCCN1CCC[C@@H]2Cc3nc(N)ncc3C[C@H]21
inactive: [1] | [2] | [3] | [4] | [5] | [6] | [7]

CC1N=C(N)OC1c1ccccc1 (centres undefined)
inactive: [1] | [2] | [3] | [4] | [5] | [6] | [7] | [8] | [9]

O=C(NC(O)C(Cl)(Cl)Cl)NC(O)C(Cl)(Cl)Cl (centres undefined)
inactive: [1] | [2] | [3] | [4] | [5] | [7] | [8] | [9]

C=C(C)[C@H]1CN[C@H](C(=O)O)[C@H]1CC(=O)O
inactive: [1] | [2] | [3] | [4] | [5] | [6] | [8] | [9]

Cl/C=C/CCl
inactive: [1] | [2] | [3] | [4] | [6] | [8]

COc1cc(CC(C)N)cc(OC)c1OC (centres undefined)
inactive: [1] | [2] | [3] | [4] | [7] | [8]

N=C(N)[Se]
inactive: [1] | [2] | [3] | [10] | [6] | [7] | [8]

O=C/C=C/c1ccco1
inactive: [1] | [2] | [3] | [10] | [8] | [9]

CN(C)CCN(C)C
inactive: [1] | [2] | [3] | [5] | [7] | [8]

Oc1ccc2c3c1O[C@H]1[C@@H](O)C=C[C@H]4[C@@H](C2)NCC[C@@]341
inactive: [1] | [2] | [3] | [5] | [6] | [7]

CCOC(=O)C(SP(=S)(OC)OC)c1ccccc1 (centres undefined)
inactive: [1] | [2] | [3] | [4] | [5] | [6] | [7] | [8]

CCOC(=O)c1ncn2c1CN(C)C(=O)c1c(I)cccc1-2
inactive: [1] | [2] | [3] | [6] | [7] | [8]

O=C(O)C(Br)(Br)Br
inactive: [1] | [2] | [3] | [4] | [5]

NNC(N)=O
inactive: [1] | [2] | [3] | [5] | [6] | [7] | [8]

CC1=C2[C@H]3OC(=O)[C@@H](C)[C@@H]3CC[C@@]2(C)C=CC1=O
inactive: [1] | [2] | [3] | [4] | [5] | [6] | [7] | [8] | [9]

CCOP(=O)(CN(CCO)CCO)OCC
inactive: [1] | [2] | [3] | [4] | [5] | [6] | [7] | [8] | [9]

N[C@@H](Cc1ccc(Oc2cc(I)c(O)c(I)c2)c(I)c1)C(=O)O
inactive: [1] | [2] | [3] | [4] | [5] | [7]

C/C(=N\NC(=O)Nc1cc(F)cc(F)c1)c1ncccc1C(=O)O
inactive: [1] | [2] | [3] | [5] | [6] | [7] | [8] | [9]

CCC1(c2ccccc2)C(=O)N(COC)C(=O)N(COC)C1=O
inactive: [1] | [2] | [3] | [10] | [5] | [7] | [8] | [9]

CC[C@H](N)c1ccccc1
inactive: [1] | [2] | [3] | [5] | [6] | [8] | [9]

COC1=CC(=O)O[C@@H](/C=C/c2ccccc2)C1
inactive: [1] | [2] | [3] | [4] | [5] | [7] | [8] | [9]

CS(=O)(=O)c1ccc(C(=O)C2C(=O)CCCC2=O)c(Cl)c1COCC(F)(F)F
inactive: [1] | [2] | [3] | [4] | [5] | [6] | [7] | [8]

O=C(Cl)OCc1ccccc1
inactive: [1] | [2] | [3] | [4] | [5] | [7] | [8] | [9]

O=[N+]([O-])CCO
inactive: [1] | [2] | [3] | [4] | [5] | [6] | [7] | [8] | [9]

CC(C)(O)C(Cl)(Cl)Cl
inactive: [1] | [2] | [3] | [4] | [5] | [6] | [7] | [8]

BrCCc1ccccc1
inactive: [1] | [2] | [3] | [4] | [5] | [6] | [7] | [8] | [9]

Cc1ccc2cc(C)ccc2c1
inactive: [1] | [2] | [3] | [10] | [6] | [7] | [8] | [9]

O=C(Cl)/C=C/C(=O)Cl
inactive: [1] | [2] | [3] | [4] | [5] | [6] | [7] | [8] | [9]

CN1COCN(Cc2cnc(Cl)s2)/C1=N\[N+](=O)[O-]
inactive: [1] | [2] | [3] | [10] | [7] | [8] | [9]
